# Experimental data as given in PubChem BioAssay (Tox21).
# The source made the active and inactive calls. Calls come from the whole dose curve; as a rule, active = well fitted cell-killing curve with a large enough effect in the repeat runs; inconclusive = weak or mixed curves, or effect the other way; inactive = flat fitted curve, though single readings scatter.
# Assay: qHTS assay to identify small molecule HDAC inhibitors - cell viability counter screen (AID 1259365); note: nearly all actives have a fitted effect of over 50% in size
# Settings: HCT-116 viability, CellTiter-Glo ATP luminescence, 2 h; series mostly up to 92.4 µM
# Description: U.S. Tox21 Program National Center for Advancing Translational Sciences [NCATS] NIH Chemical Genomics Center [NCGC] U.S. Environmental Protection Agency [EPA] National Institutes of Environmental Health Sciences [NIEHS] National Toxicology Program [NTP] U.S. Food and Drug Administration [FDA] Tox21 Assay Overview: Histone deacetylases (HDACs) are a group of epigenetic enzymes that regulate gene expression by histone deacetylation. HDACs are capable of introducing epigenetic modifications and such aberrations contribute to the onset and progression of several human diseases, thus making HDACs a popular therapeutic target. For identifying endogenous class I/II HDAC inhibitors a homogenous, luminogenic HDAC I/II cell based assay was used to measure the relative activity of class I and II HDACs from cells. Wild type HCT-116 cells were used to screen Tox21 compound libraries for identifying class I/II HDAC inhibitors.
# Tox21 Assay Protocol Summary: HCT-116 cells were dispensed at 1,500 per well in 5uL of culture medium into white solid bottom 1536-well plates (Greiner Bio-One, Monroe, NC) using a Multidrop Combi (Thermo Scientific, Waltham, MA) dispenser. The assay plates were incubated at 37 C and 5% CO2 for an overnight, and then 23nL of compounds dissolved in DMSO and positive control were transferred using a Pintool station (Wako, San Diego, CA). The assay plates were incubated at 37C and 5% CO2 for 2hr. After compound treatment, 4uL of CellTiter-Glo reagent (Promega Corporation, Madison, WI) was added to each well of the assay plates using Flying Reagent Dispenser (FRD, Aurora Discovery, San Diego, CA) and incubated the assay plates at room temperature for 30min. The luminescence signal was quantified using a ViewLux plate reader (Perkin Elmer, Shelton, CT).
row,SMILES,outcome
1,Cl/C=C/Cl,inactive
2,O=C(O)COc1ccccc1,inactive
3,CC[N+](=O)[O-],inactive
4,O=C(O)CCCc1ccc(N(CCCl)CCCl)cc1,inactive
5,C=CCN=C=S,inactive
6,COc1cc(-c2ccc(N)c(OC)c2)ccc1N,inactive
7,CSc1nnc(C(C)(C)C)c(=O)n1N,inactive
8,Cc1cccc(N)c1,inactive
9,CN(C)NC(=O)CCC(=O)O,inactive
10,FC(F)(F)c1ccc(Cl)cc1,inactive
11,Cc1ccccc1N,inactive
12,CN1C(=O)CCS(=O)(=O)C1c1ccc(Cl)cc1 (stereo not given),inactive
13,COC(C)(C)CCCC(C)C/C=C/C(C)=C/C(=O)OC(C)C (stereo not given),inactive
14,Sc1ccccc1,inactive
15,O=C(O)c1cc(Oc2ccc(C(F)(F)F)cc2Cl)ccc1[N+](=O)[O-],inactive
16,O=[N+]([O-])c1ccc(Cl)cc1,inactive
17,CC(C)c1cccc(C(C)C)c1O,inactive
18,Nc1cc(Cl)cc(Cl)c1,inactive
19,Cc1cc(Cl)ccc1OC(C)C(=O)O (stereo not given),inactive
20,CCSC(=O)N1CCCCCC1,inactive

row,SMILES,outcome
1,Cc1cccc(C)c1NC(=O)CN1CCCC1=O,inactive
2,CN(C)C(=O)C(c1ccccc1)c1ccccc1,inactive
3,CCOc1ccc(N)cc1,inactive
4,CCOP(=S)(OCC)Oc1ccc([N+](=O)[O-])cc1,inactive
5,CCCOC(=O)c1ccccc1C(=O)OCCC,inactive
6,Nc1ncc([N+](=O)[O-])s1,inactive
7,CNC(=O)O/N=C(\SC)C(=O)N(C)C,inactive
8,CCOP(=S)(OCC)Oc1cc(C)nc(C(C)C)n1,inactive
9,O=P1(NCCCl)OCCCN1CCCl (stereo not given),inactive
10,CNCC(O)c1ccc(O)cc1 (stereo not given),inactive
11,CNc1cnn(-c2cccc(C(F)(F)F)c2)c(=O)c1Cl,inactive
12,CN(C)C(=O)Nc1cccc(C(F)(F)F)c1,inactive
13,Nc1nc(N)nc(NC2CC2)n1,inactive
14,CCNc1nc(Cl)nc(NC(C)C)n1,inactive
15,COc1nc(NC(C)C)nc(NC(C)C)n1,inactive
16,N#CN=C(N)N,inactive
17,CCCCC(CC)C(=O)Cl (stereo not given),inactive
18,CNC(=O)O/N=C/C(C)(C)SC,inactive
19,Cc1ccc(O)c(C)c1,inactive
20,O=[N+]([O-])c1ccc(Cl)c(Cl)c1,inactive
